Only some compounds are listed: those with a hit (about 3.9% of all), similar ones and a draw of the others.
Platelet DG rel: modulates dense granule release in human platelets | AID 1663 | human platelet-rich plasma, SFLLRN dense granule ATP release, luminescence | 300,000 tested, 0.22% active | inhibition, %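 (compounds screened at 7.5 µM in platelet-rich plasma)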;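 active = mean replicate score, as percent of positive control, at or above 50; inconclusive = mean below 50 but at least one replicate at or above 50; inactive = mean and every replicate below 50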
SKKanGAS inh: blocks kanamycin growth of S. pyogenes SKKanGAS strain; AID 1662; BacTiter-Glo, 6 h; 300,000 tested, 1.3% active; inhibition, % at 7.5 µM;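 active = mean replicate score, as percent of positive control median, at least 50; inconclusive = mean below 50 but one replicate at or above 50; inactive = mean and every replicate below 50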;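 also: strain carries kanamycin resistance gene driven by streptokinase promoter and grows in 40 µg/ml kanamycin; loss of luminescence reflects streptokinase promoter inhibition or plain growth inhibition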
WT yeast gro inh: growth inhibition of WT yeast, mitochondrial fusion screen; 190,000 tested, 2.1% active; mitochondrial fusion phenotypic screen, WT strain; inhibition, % at 10 µM; in the data active = inhibition above about 58%; tested in S. cerevisiae
Rtt109 Vps75: inhibitors of Candida albicans Rtt109/Vps75 histone acetyltransferase. inhibition, % at 34.9 µM. purified Rtt109/Vps75, ThioGlo CoA-SH fluorescence, 4 h. Q5AAJ8. 330,000 tested, 0.16% active. AID 540336;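 active = inhibition of at least 50% in every replicate; inconclusive = best replicate reaches 50% inhibition but some replicates fall short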
Target sequence (Q5AAJ8 whole entry, looked up): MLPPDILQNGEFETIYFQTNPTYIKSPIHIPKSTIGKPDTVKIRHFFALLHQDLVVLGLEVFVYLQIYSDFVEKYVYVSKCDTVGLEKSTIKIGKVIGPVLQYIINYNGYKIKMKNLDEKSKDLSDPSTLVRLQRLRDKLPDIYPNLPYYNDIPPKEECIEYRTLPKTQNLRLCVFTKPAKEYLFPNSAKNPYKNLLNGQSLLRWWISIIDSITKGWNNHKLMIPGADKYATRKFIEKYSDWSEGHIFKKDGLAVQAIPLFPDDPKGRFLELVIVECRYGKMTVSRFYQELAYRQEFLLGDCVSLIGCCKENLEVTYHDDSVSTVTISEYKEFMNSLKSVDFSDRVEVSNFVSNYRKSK
TPT1 inhibitor: inhibitors of Candida albicans tRNA 2'-phosphotransferase TPT1; inhibition, % at 5 µM; AID 1962; 300,000 tested, 0.81% active; recombinant caTPT1, FP RNA substrate dephosphorylation;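 active = inhibition above the mean of all tested compounds plus 3 SD, set per screening campaign, cut at about 24% in these data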
PHOSPHO1 block: blocks human PHOSPHO1 phosphatase activity. AID 1565. recombinant PHOSPHO1, absorbance phosphatase assay. Q8TCT1. inhibition, % at 13.3 µM. 290,000 tested, 1.1% active; in the data active = inhibition above about 60%
Target sequence (Q8TCT1 whole entry, looked up): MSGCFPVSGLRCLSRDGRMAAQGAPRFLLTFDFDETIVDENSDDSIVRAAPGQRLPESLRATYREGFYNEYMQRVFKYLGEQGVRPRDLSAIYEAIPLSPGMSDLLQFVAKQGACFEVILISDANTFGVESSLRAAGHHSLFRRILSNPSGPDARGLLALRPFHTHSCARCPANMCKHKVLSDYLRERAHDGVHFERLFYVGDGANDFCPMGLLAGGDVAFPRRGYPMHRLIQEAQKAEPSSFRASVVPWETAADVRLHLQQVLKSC
Each line names hits and unclear results; the compound was inactive in the other large screens; ! = a repeat was not active.

O=C(Nc1ccc(F)cc1F)Nc1csc2ccccc12	none (no result: WT yeast gro inh, Rtt109 Vps75)
Cc1cc(C)n(C(C)CNS(=O)(=O)c2ccccc2)n1 (centres undefined)	none (no result: WT yeast gro inh)
C=CCC(O)(CC=C)CNC(=O)C1CCC(=O)N(CCCc2ccccc2)C1 (centres undefined)	none (no result: WT yeast gro inh)
CCN(CC)c1ccc(NC(=O)Cn2cc3c(n2)CCC(C)C3)c(C)c1 (centres undefined)	PHOSPHO1 block 82.6
COc1ccc(OC)c(/C=C2\Oc3cc(OCC(=O)N4CCC[C@H]4C(=O)O)ccc3C2=O)c1	none (no result: WT yeast gro inh)
C=CCn1c(N2C(=O)CC(Cc3ccccc3)C2=O)nc2ccccc21 (centres undefined)	SKKanGAS inh 64
COc1ccc([C@H]2C(C(=O)O)=C[C@@H](CC3CCCC3)N2S(=O)(=O)c2ccc(C)cc2)cc1OC	none (no result: Platelet DG rel, SKKanGAS inh, WT yeast gro inh, TPT1 inhibitor, PHOSPHO1 block)
Cc1ccc(-c2c[nH]c(=S)n2-c2ccccc2)cc1	none
COc1cc(/C=N/NC(=O)C(=O)/C=C2\NC3(CCCC3)Cc3ccccc32)ccc1O	none
CCOc1ccccc1NC(=O)C(OC(=O)c1ccc(O)cc1)c1ccccc1 (centres undefined)	WT yeast gro inh 77.4
O=C(NC(=S)NC1CCCc2ccccc21)c1ccc(F)cc1 (centres undefined)	none (no result: WT yeast gro inh)
Cc1cccc(C)c1-n1nnnc1C1(Nc2ccccc2)CCCCC1	WT yeast gro inh 73
c1ccc2[nH]c(-c3ccnc4ccccc34)nc2c1	PHOSPHO1 block 89!
COc1ccc(/C=N/NC(=S)SC)cc1OC	WT yeast gro inh 60.8
COC(=O)c1ccc(Oc2cc(C)nc(-n3nc(C)cc3C)n2)cc1	WT yeast gro inh 70
Nc1c2c(nn1-c1ccccc1)CCC2	none (no result: WT yeast gro inh)
Cc1ccc2nc(NC(=O)c3ccc(NS(=O)(=O)c4cccs4)cc3)sc2c1	SKKanGAS inh 61.6
c1ccc2nc(-c3nc4ccccc4[nH]3)ccc2c1	Platelet DG rel 83
CCn1c(O)c(N=NC(=O)CNc2cccc(C)c2)c2ccccc21	none
COc1ccc(C)cc1NC(=S)NC(C)c1ccc(OC)c(OC)c1 (centres undefined)	WT yeast gro inh 64
CCCn1c(SC(C)C(=O)NCC2CCCO2)nc2sc(CC)cc2c1=O (centres undefined)	none (no result: WT yeast gro inh)
CCOC(=O)c1cnc2ccc(OCC)cc2c1N1CCN(c2ccccc2)CC1	WT yeast gro inh 74
Cc1ccc(-c2noc(CC(=O)c3ccc([N+](=O)[O-])cc3)n2)cc1	none (no result: Platelet DG rel, SKKanGAS inh, WT yeast gro inh, TPT1 inhibitor, PHOSPHO1 block)
c1ccc(-c2cc(N3CCOCC3)nc3ccccc23)cc1	none
Cc1cc(O)ccc1NC(=S)NC(=O)c1cncc(Br)c1	SKKanGAS inh 74 (no result: WT yeast gro inh)
Cc1cc(Cl)ccc1Oc1ncc(CN2CCN(c3ccccc3)CC2)s1	WT yeast gro inh 64
Cc1ccc(N/N=C2/CCCNC2=O)cc1	PHOSPHO1 block 93.0
Cc1nc(=S)c2c([nH]1)-c1ccccc1CC21CCCCC1	SKKanGAS inh 100 (no result: WT yeast gro inh)
CCN1C/C(=C/c2cccc([N+](=O)[O-])c2)C(=O)/C(=C/c2cccc([N+](=O)[O-])c2)C1	WT yeast gro inh 88.3 (no result: Platelet DG rel, SKKanGAS inh)
Cc1nc(=O)c(-c2ccccc2)c(C)n1CCCCCC(=O)O	WT yeast gro inh 83
CCOC(=O)c1sc2nc(C)nc(NCc3ccc(Cl)cc3)c2c1C	none (no result: WT yeast gro inh)
COCc1cc(C)nc2sc(C(=O)Nc3nccs3)c(N)c12	PHOSPHO1 block 83
CCN(CC)c1ccc(-c2nn3c(-c4cccnc4)nnc3s2)cc1	SKKanGAS inh 67.6 (no result: TPT1 inhibitor)
Cc1ccc(NCc2nnc(SCC(=O)Nc3ncc(C)s3)n2Cc2ccco2)c(C)c1	PHOSPHO1 block 73
O=C(O)CNC(=O)C1(NC(=O)OCc2ccccc2)CCCC1	none (no result: Platelet DG rel, SKKanGAS inh, WT yeast gro inh, TPT1 inhibitor, PHOSPHO1 block)
O=C(NC(=S)NC1CCCc2ccccc21)c1ccco1 (centres undefined)	WT yeast gro inh 73
COc1ccc(N/N=C(\C#N)C(N)=O)cc1	none
CCOc1ccc(Nc2ccc([N+](=O)[O-])c3nonc23)cc1	none (no result: WT yeast gro inh, PHOSPHO1 block)
Nc1ncnc2c1ncn2[C@@H]1O[C@H](CNCC(O)CO)[C@@H](O)[C@H]1O (some centres undefined)	none (no result: Platelet DG rel, SKKanGAS inh, WT yeast gro inh, TPT1 inhibitor, PHOSPHO1 block)
Clc1ccc(-c2nnnn2-c2ccc(Cl)c(Cl)c2)cc1Cl	SKKanGAS inh 58.4, WT yeast gro inh 79.4
CC1CN(c2nc3ccccc3cc2-c2ccccc2)CC(C)O1 (centres undefined)	WT yeast gro inh 78.0
O=C(NNC(=S)NC(=O)c1ccccc1[N+](=O)[O-])c1ccccc1	none
Cc1ccc(SCc2cn3cccnc3n2)cc1	none
COc1ccc(CN2CCN(C(=O)Cn3nc(C)n4cccc4c3=O)CC2)c(OC)c1OC	none (no result: WT yeast gro inh)
Cc1csc(N/N=C/c2ccc(O)c([N+](=O)[O-])c2)n1	PHOSPHO1 block 93
O=C(Oc1ccc(C(=S)N2CCCCC2)cc1)c1ccccc1	none
CCOc1ccccc1NC1=C(Cl)C(=O)N(c2ccc(OC)cc2)C1=O	none
Cc1c(N2C(=O)c3cccc4cccc(c34)C2=O)c(=O)n(-c2ccccc2)n1C	WT yeast gro inh 96.7
CC(C)C(=O)Nc1cc2c3c(c1)CCC(=O)N3CCC2	none (no result: WT yeast gro inh)
CC(NCC(O)COCCC12CC3CC(CC(C3)C1)C2)c1ccccc1 (centres undefined)	WT yeast gro inh 75.9
O=C1C(=O)N(c2ccccn2)C(c2cccc(F)c2)/C1=C(/O)c1ccccc1 (centres undefined)	none (no result: WT yeast gro inh)
CCC(C)(C)c1ccc(OCCCC[n+]2ccc(C)cc2)c(C(C)(C)CC)c1	WT yeast gro inh 99 (no result: Rtt109 Vps75)
COc1ccc(NS(=O)(=O)c2ccc3oc(Nc4ccc5c(c4)OCCO5)nc3c2)cc1	WT yeast gro inh 73
COc1ccc2[nH]c3c(=O)n(/N=C/c4ccc(OC)c(CN5CCCC5)c4)c(C)nc3c2c1	SKKanGAS inh 72 (no result: WT yeast gro inh)
COc1ccc(/C=N/N(Cc2ccccc2)c2ccccc2)cc1O	WT yeast gro inh 83
Cc1ccc(C(=O)CCC(=O)OCC(=O)N2CCN(S(=O)(=O)c3ccc(C)cc3C)CC2)cc1	none (no result: Platelet DG rel, SKKanGAS inh, WT yeast gro inh, TPT1 inhibitor, PHOSPHO1 block)
COc1ccc(CNC(=S)N/N=C(\C)c2ccc(OC)cc2)cc1	none (no result: WT yeast gro inh)
O=C(COc1ccc(Cl)cc1Cl)N1CCNC1=O	none (no result: Platelet DG rel, SKKanGAS inh, WT yeast gro inh, TPT1 inhibitor, PHOSPHO1 block)
CN(C(=O)c1ccccc1)C1c2c(ccc3ccccc23)OCC1CO (centres undefined)	none (no result: WT yeast gro inh)
CCCCOc1ccc(C2C3CN(C(=O)OCC)CC=C3C(C#N)=C(N)C2(C#N)C#N)cc1OC (centres undefined)	WT yeast gro inh 61.9
Cc1ccc(CNS(=O)(=O)c2ccc(CN3C(=O)c4cccnc4C3=O)cc2)o1	none (no result: WT yeast gro inh)

Screening results deposited in PubChem by several laboratories.
